Each structure is given as a SMILES string. Calls of active or inactive are those of the source. The calls were made as follows: active = hit-call score of the fitted dose curve at least 0.9, where 1 is the maximum; inactive = score below 0.9.

The nature of the experiment: ATG_BRE_CIS: Attagene CIS-FACTORIAL HepG2 Assay for human Bone Morphogenetic Protein (BMP) Response Element (BRE) (AID 2282933). The conditions noted are these: HepG2 BMP response element reporter, Attagene transcription factor profiling; actives raise or lower the signal. The method, then:
ATG_CIS is a cell-based, multiplexed-readout assay that uses HepG2, a human liver cell line, with measurements taken at 24 hours after chemical dosing in a 24-well plate.ATG_BRE_CIS is one of 52 assay component(s) measured or calculated from the ATG_CIS assay. It is designed to make measurements of mRNA induction, a form of inducible reporter, as detected with fluorescence intensity signals by Reverse transcription polymerase chain reaction (RT-PCR) and Capillary electrophoresis technology.Data from the assay component ATG_BRE_CIS was analyzed into 1 assay endpoint. This assay endpoint, ATG_BRE_CIS, was analyzed with bidirectional fitting relative to DMSO as the negative control and baseline of activity. Using a type of inducible reporter, measures of mRNA for gain or loss-of-signal activity can be used to understand the reporter gene at the transcription factor-level as they relate to the gene SMAD1. Furthermore, this assay endpoint can be referred to as a primary readout, because this assay has produced multiple assay endpoints where this one serves a reporter gene function. To generalize the intended target to other relatable targets, this assay endpoint is annotated to the dna binding intended target family, where the subfamily is Smad protein.
Human liver HepG2 cells are transiently transfected with multiple reporter transcription units (MRTUs) in 6-well plates using FuGene 6 reagent (Roche; 3 ml FuGene/1 mg DNA). The MRTU constructs are regulated by a cis-regulating element (promoter). […] A major difference between the CIS and TRANS system is that in CIS activities of endogenous TFs are measured, whereas the TRANS assay evaluates changes in activities of exogenous, chimeric NR-Gal4 proteins. […] At the end of 24 hour incubation, total RNA was isolated using TriZol reagent (Invitrogen). The isolated RNA is then reverse-transcribed using oligo(dT) primer and Mo-MLV reverse transcriptase (Invitrogen) with DNAse I (Ambion) treatment for 30 min. The one-tenth of the produced cDNA was amplified by PCR using Taq DNA polymerase (Invitrogen) and two reporter sequence-specific primers. The PCR products were fluorescently labeled by primer extension with 6-arboxyfluorescein (6-FAM) 5'-labeled reporter sequence-specific primer (2 min at 95 C, 20 s at 68 C and 10 min at 72 C) and these products were digested with 5U of HpaI (New England Biolabs) for 2h at 37 C. The fragments were purified using Qiaquick PCR columns (Qiagen), analyzed on an ABI 3130xL genetic analyzer (Applied Biosystems) with peak positions identified by using a set of X-rhodamine (ROX)-labeled MapMarker1000 molecular weight standards (BioVentures). The raw capillary electrophoresis data was processed using Attagraph software (Attagene).
Consider `c1ccc2cc3ccccc3cc2c1`, for which the call was inactive.

On to `O=C(O)c1ccc2c(c1)nc(C(=O)NC1CCN(C3CC3)CC1)n2Cc1cc(-c2ccc(Cl)s2)on1`, for which the compound was called inactive.

In the case of `CC(C)c1nnc2ccc(-c3ocnc3-c3cc(F)ccc3F)cn12`, the compound was classed as inactive. On the same count and under the same terms, with `Cc1ncc([C@@H](CCCCCCc2ccc3c(n2)NCCC3)CC(=O)O)cn1` the entry was “inactive”; with `OC(CCl)CCl`, “inactive”; with `NC(=O)N(O)[C@@H]1COc2cc(OCc3ccccc3)ccc21`, “inactive”.

As to `Cn1cc[nH]c1=S`, the outcome was inactive. For `CC(=O)c1ccccc1`, the call was inactive. For the compound `OCCNCCO`, the compound was called inactive. On the same count and under the same terms, for `O=C(NO)C1(NS(=O)(=O)c2ccc(Oc3ccc(F)cc3)cc2)CCOCC1` the value was “inactive”. Still for that read-out and setting: for `CCCOc1ccc(S(=O)(=O)N2CCN(CC)CC2)cc1-c1nc2c(CC)n(Cc3ccccn3)nc2c(=O)[nH]1` the value was “inactive”. On the same count and under the same terms, with `FC(F)=C(F)C(F)(F)C(F)(F)C(F)(F)C(F)(F)C(F)(F)C(F)(F)F` the entry was “inactive”; with `OC[C@H]1O[C@@H]2O[C@H]3[C@H](O)[C@@H](O)[C@@H](O[C@H]4[C@H](O)[C@@H](O)[C@@H](O[C@H]5[C@H](O)[C@@H](O)[C@@H](O[C@H]6[C@H](O)[C@@H](O)[C@@H](O[C@H]7[C@H](O)[C@@H](O)[C@@H](O[C@H]1[C@H](O)[C@H]2O)O[C@@H]7CO)O[C@@H]6CO)O[C@@H]5CO)O[C@@H]4CO)O[C@@H]3CO`, “inactive”.

As for `CCCCOC(=O)c1ccccc1`, the compound was called inactive. Consider `COc1cc(C(C)C)c2c(c1)S(=O)(=O)N(COc1cc(=O)n3cccc(OCCN4CCCCC4)c3n1)C2=O`, for which the call was inactive. Consider `CCCCCCCCCCCCCCO`, for which the AC50 was 166 µM (active). Turning to `CCCC(CCC)C(=O)O`, the compound was classed as inactive. For the compound `O=c1[nH]cnc2c1ncn2[C@H]1CC[C@@H](CO)O1`, the result was inactive.

In the case of `Cc1ccc(S(=O)(=O)NC(=O)NN2CCCCCC2)cc1`, the compound was classed as inactive.

For `CCCCN1C(=O)[C@@H]([C@H](O)C2CCCCC2)NC(=O)C12CCN(Cc1ccc(Oc3ccc(C(=O)O)cc3)cc1)CC2`, the compound was classed as inactive. For the compound `OCc1ccccc1`, the compound was classed as inactive.

Regarding `OC(Cn1cncn1)(Cn1cncn1)c1ccc(F)cc1F`, the result was inactive. As to `CC(C)CC(C)O` (stereo not given), the call was inactive.

For the compound `O=C1CN(N=Cc2ccc([N+](=O)[O-])o2)C(=O)N1`, the compound was classed as inactive. For the compound `c1ccc2c(c1)-c1cccc3c1c-2cc1ccccc13`, the compound was classed as inactive. Regarding `CNC(C)=O`, the outcome was inactive. Turning to `CC[C@H](C)C(=O)O[C@H]1C[C@H](O)C=C2C=C[C@H](C)[C@H](CC[C@@H](O)C[C@@H](O)CC(=O)O)[C@H]21`, the call was inactive.

For the compound `CCOc1ccc2[nH]cc(C(=O)NCc3ccccc3)c(=O)c2n1`, the compound was classed as inactive. Consider `Cn1c(=O)c2[nH]cnc2n(C)c1=O`, for which the result was inactive. Consider `CCCCCCCCCC`, for which the call was inactive. `S=P(N1CC1)(N1CC1)N1CC1`: the call was inactive. For the compound `CCCCCCCC/C=C\CCCCCCCC(=O)OC[C@@H](O)[C@H]1OC[C@H](O)[C@H]1O`, the compound was classed as inactive. For the compound `O=S(=O)(O)CCC(F)(F)C(F)(F)C(F)(F)C(F)(F)C(F)(F)C(F)(F)F`, the result was inactive. Regarding `COCc1nnc(-c2ccc[n+]([O-])c2)n1-c1c(Cl)c(Cl)cc2[nH]c(=O)c(=O)[nH]c12`, the outcome was inactive. As for `OCCC(F)(F)C(F)(F)C(F)(F)C(F)(F)F`, the result was inactive. On to `Cc1cccc(O)c1C`, for which the result was inactive.

For `COS(C)(=O)=O`, the compound was classed as inactive. With `c1ccc(C(O[C@@H]2CCCN(CCc3ccc4c(c3)OCO4)C2)c2ccccc2)cc1`, the AC50 was 33 µM (active). Consider `CCCCCCCCCCCCCCCCOS(=O)(=O)O`, for which the result was inactive.

As for `CC(C)CCCCCCOC(=O)C1CCCCC1C(=O)OCCCCCCC(C)C` (stereo not given), the result was inactive.

In general, AC50 refers to the concentration giving half of the maximal activity seen.

Values taken from PubChem BioAssay (EPA / NIEHS).
